# Assay outcomes (PubChem)
# Rows were chosen to be rich in hits. Some 5.8% of all compounds tested hit in one or more screens of this group.
# PINK1 expr mod = A Quantitative High throughput Screen to Identify Chemical Modulators of PINK1 Expression | 410,000 compounds, 0.2% hits | PINK1 immunofluorescence, high-content cytometry, 24 h | Potency, µM (top dose mostly 76.6 µM), most hits filed as activators | AID 624263, 2012; active = well fitted activation curve with a large enough effect; inconclusive = small, poorly fitted or top-dose-only effect; cell line not stated here; also: nearly all actives have a fitted effect of over 65% in size
#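 Stable cell line, 250 cells/well, 12 h attachment; compounds pinned at 5 concentrations, 24 h; CCCP control. Fixed with nuclear dye, primary antibodies 12 h at 10 degrees C, secondary plus cell stain; laser-scanning cytometer read.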
# KB-3-1 tox = qHTS assay for MDR1-selective chemotherapeutics: Primary screen using the parental adenocarcinoma cell KB-3-1. KB-3-1 viability, CellTiter-Glo ATP luminescence, 72 h. Potency, µM (top dose mostly 46.1 µM), usual class: cytotoxic. 400,000 compounds, 1.4% hits; also: nearly all actives have a fitted effect of over 60% in size
#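 Cells are dispensed, compounds pinned in, plates held at 37 °C for 72 h, then CellTiter-Glo is added and luminescence read after 10 minutes. Cell line: parental KB-3-1 in phenol-red-free DMEM, 10% FBS.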
# MCF10A rereplic = A quantitative high throughput screen for small molecules that induce DNA re-replication in MCF 10a normal breast cells | MCF 10A DNA re-replication, Hoechst nuclear intensity, 48 h | Potency, µM (series often up to 46.1 µM), hits mostly activators | 350,000 compounds, 2.9% hits | AID 624296, 2012; also: nearly all actives have a fitted effect of over 50% in size
# ALOX12 inh = Primary qHTS assay for inhibitors of human arachidonate 12S-lipoxygenase (ALOX12): Round 2. Potency, µM (series often up to 108 µM), most hits filed as inhibitors. 580,000 compounds, 1.1% hits. AID 1671190, 2021. purified 12hLO, xylenol orange hydroperoxide absorbance. Polyunsaturated fatty acid lipoxygenase ALOX12 (Homo sapiens), P18054
# Target sequence (P18054 whole entry, looked up): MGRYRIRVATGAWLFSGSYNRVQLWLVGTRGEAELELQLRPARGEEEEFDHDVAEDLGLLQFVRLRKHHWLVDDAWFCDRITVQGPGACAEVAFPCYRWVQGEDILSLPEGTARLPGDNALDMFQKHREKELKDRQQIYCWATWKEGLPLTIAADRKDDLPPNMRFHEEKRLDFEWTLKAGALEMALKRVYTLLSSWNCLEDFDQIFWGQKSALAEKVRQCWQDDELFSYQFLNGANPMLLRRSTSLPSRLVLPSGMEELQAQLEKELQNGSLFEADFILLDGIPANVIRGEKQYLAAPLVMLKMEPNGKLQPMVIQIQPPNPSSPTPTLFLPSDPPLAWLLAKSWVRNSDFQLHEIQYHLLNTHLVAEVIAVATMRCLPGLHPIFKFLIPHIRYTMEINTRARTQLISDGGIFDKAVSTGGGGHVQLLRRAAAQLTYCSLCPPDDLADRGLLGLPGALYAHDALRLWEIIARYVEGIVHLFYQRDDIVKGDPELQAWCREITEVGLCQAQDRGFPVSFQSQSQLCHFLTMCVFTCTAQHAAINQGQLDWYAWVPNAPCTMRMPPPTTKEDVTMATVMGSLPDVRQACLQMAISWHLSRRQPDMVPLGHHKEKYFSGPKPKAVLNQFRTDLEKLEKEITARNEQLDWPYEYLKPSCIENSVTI
#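 Hydroperoxide product was detected by ferrous iron/xylenol orange as the 573 to 405 nm absorbance ratio. Arachidonic acid at 40 uM (final) was turned over for 30 min at room temperature by 150 nM human 12hLO, pH 7.0 Hepes buffer, after 15 min compound preincubation.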
# KB-V1 MDR tox = qHTS assay for MDR1-selective chemotherapeutics: Primary screen using the drug-selected MDR subline cells KB-V1; KB-V1 MDR cells viability, CellTiter-Glo, 72 h; Potency, µM (doses to about 46.1 µM), actives largely listed as cytotoxic; 400,000 compounds, 3.4% hits; AID 1347076, 2019; also: nearly all actives have a fitted effect of over 60% in size
#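 Cytotoxicity via CellTiter-Glo luminescence after 72 h compound exposure at 37 degrees C. Cells: drug-selected KB-V1 line, DMEM phenol-red free plus 10% FBS. Compounds tested at multiple concentrations; normalized data fitted to concentration-effect curves.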
# SW480 rereplic = A quantitative high throughput screen for small molecules that induce DNA re-replication in SW480 colon adenocarcinoma cells; SW480 DNA re-replication, Hoechst DNA content imaging, 48 h; Potency, µM (doses to about 46.1 µM), hits mostly activators; 340,000 compounds, 1.8% hits; also: nearly all actives have a fitted effect of over 55% in size
#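 Hoechst fluorescence of nuclei (405 nm excitation, 500-530 nm emission) measured by plate-scanning imager after 48 hr compound exposure at 37 C; re-replication scored as increased number of nuclei with elevated intensity.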
# A number is an active result; i = inactive; ? = inconclusive; nt = no result shown; [ ] = dose if it differs, or a comment. Unless noted, calls follow the shape of the dose curve; as a rule, active = well fitted curve in the direction sought with a large enough effect; inconclusive = small, poorly fitted or top-dose-only effect, or another doubt; inactive = no such curve, though single readings can be large; an effect the other way counts as inactive or inconclusive.
SMILES,PINK1 expr mod,KB-3-1 tox,MCF10A rereplic,ALOX12 inh,KB-V1 MDR tox,SW480 rereplic
Cc1cc(C)[nH]n1,nt,nt,nt,i,nt,nt
CCN(Cc1ccccc1)S(=O)(=O)c1cc(C(=O)NC2CCCCCC2)ccc1OC,i,?,?,i,?,?
COc1cc(/C=N/NC(=O)/C(=C\c2ccc([N+](=O)[O-])cc2)NC(=O)c2ccccc2)cc(OC)c1O,i,i,i,?,i,i
CCn1nnc(NC(=O)c2ccccc2Br)n1,i,i,i,i,i,i
CN(C(=O)c1cccc(NC(=O)Cc2cccc(NC(=O)C3CCN(C(=O)C4CCC4)CC3)c2)c1)C1CCC1,i,i,i,i,i,?
COC(=O)Cn1c2ccc(OC)cc2c2nc3ccccc3nc21,i,i,i,?,i,i
CCCCc1cc(=O)oc2c(C)c(OC(C)C(=O)OCC)ccc12 (centres undefined),nt,nt,nt,i,nt,nt
CC1(C)Cc2cccc(OCC(=O)NCCc3ccc(S(N)(=O)=O)cc3)c2O1,i,i,i,i,26µM,i
Cc1cc(C)nc(Nc2ncc(O)n2-c2ccc(C)c(Cl)c2)n1,i,i,i,i,i,i
CC(C)(C)[C@H](N)C(=O)N[C@H]1CCC2C3CC=C4C[C@@H](O)CC[C@]4(C)C3CC[C@@]21C (some centres undefined),i,?,16µM,i,?,4.6µM
Cc1noc(/C=C/N(C)C)c1S(=O)(=O)N1CCCC(C(=O)Nc2ccccc2F)C1 (centres undefined),i,i,23.1µM,i,i,?
COc1cccc(CN2CCN(C(=O)c3ccco3)CC2)c1,i,i,0.581µM,?,i,i
COc1cccc(CNC(=O)c2cccc(NC(=O)C3=C(C)OCCS3)c2)c1,i,i,i,i,i,i
CC(=O)Nc1cccc(NC(=O)c2cc(-c3cccnc3)nc3ccc(Br)cc23)c1,i,i,12µM,i,i,?
Cc1cc(SCC(=O)N/N=C/c2ccc(O)cc2O)c(C)cc1Br,i,?,i,?,10µM,?
COc1cc(C(=O)NC(C)C2CC3CCC2C3)ccc1OC(F)F (centres undefined),i,i,i,i,20.6µM,i
Cc1cccc(N2CCN(c3ccc(NC(=O)c4ccccc4)cc3C(=O)O)CC2C)c1 (centres undefined),i,i,nt,?,i,nt
COc1ccc(CCNc2nc(-c3cc(OC)c(OC)c(OC)c3)cs2)cc1OC,nt,nt,nt,7.9µM,nt,nt
CCN1CCC(N2CCN(c3ccc(Cl)cc3)CC2)CC1,i,i,i,nt,i,i
C[C@H](O)[C@@H]1CN2CCc3c([nH]c4ccc(-c5ccc6c(c5)OCO6)cc34)[C@@H]2C[C@@H]1N(C)C(=O)Nc1cc(Cl)cc(Cl)c1,i,13µM,nt,i,?,nt
CCCn1c(NC(=O)c2ccc(Br)cc2)nc2ccccc21,i,i,i,i,i,i
Cc1ccc(-c2c[n+](CC(=O)N3c4ccccc4Sc4ccccc43)c3n2CCC3)cc1,i,?,i,?,i,i
Cc1cc(C(=O)NNc2ccc(C)c(C)c2)no1,i,?,16µM,i,?,?
CN(/N=C\c1ccc(O)c(O)c1)c1nc(-c2ccccc2)cc(-c2ccccc2)n1,i,i,?,?,?,18µM
Nc1nonc1-n1nnc(C(=O)N/N=C/c2cccnc2)c1CSC1=NCCS1,i,i,18.4µM,i,i,i
SMILES,PINK1 expr mod,KB-3-1 tox,MCF10A rereplic,ALOX12 inh,KB-V1 MDR tox,SW480 rereplic
CCOC(=O)c1ccc(Cl)c(NC(=O)c2ccc(-c3ccccc3)cc2)c1,nt,?,3.7µM,i,i,i
CN(C)CCCNC(=O)c1nc(-c2cccc3[nH]ccc23)no1,nt,nt,nt,i,nt,nt
CCCCn1c(=O)n(CC(=O)Nc2c(C)cccc2C)c(=O)c2c1ncn2CCC(C)C,nt,nt,nt,i,nt,nt
Cc1ccc2[nH]cc(/C=C/c3cc[n+](C)cc3)c2c1,3.5µM,0.92µM,?,?,i,8.2µM
Cc1c2ccccc2cc(Cc2ccccc2)[n+]1C,i,15µM,i,5.6µM,i,i
COc1ccc2sc(NC(=O)c3ccco3)nc2c1,i,i,i,8.91µM,?,i
COc1ccc2ccccc2c1CN1CCSCC1,i,i,i,1.58µM,i,i
CN(CC(=O)Nc1ccc(Cl)cc1)c1ccc(S(=O)(=O)N2CCCCC2)cc1[N+](=O)[O-],i,?,i,i,16µM,i
Oc1cccc2[nH]ncc12,nt,nt,nt,i,nt,nt
Cc1ccc2sc(/C=C/c3ccc(C#N)cc3)nc2c1,nt,nt,nt,i,nt,nt
COc1ccc2c(ccn2CC(=O)NCC2CCC(C(=O)O)CC2)c1 (centres undefined),nt,nt,nt,i,nt,nt
CCOC(=O)c1cc(CC)sc1NC(=O)Cn1nnc(-c2ccccc2)n1,nt,nt,nt,i,nt,nt
O=C(COc1ccc(Br)cc1F)OCC(=O)N1CCNC1=O,nt,nt,nt,i,nt,nt
O=C(COc1ccc([N+](=O)[O-])cc1)Nc1cc(S(=O)(=O)N2CCCCC2)ccc1N1CCCCC1,?,i,i,40µM,i,i
CCOc1ccc(S(=O)(=O)[C@H]2CS(=O)(=O)C[C@@H]2N2CCN(c3ncccn3)CC2)cc1,nt,nt,nt,i,nt,nt
CC1CC(=O)c2cnc(NCC3CCCO3)nc2C1 (centres undefined),i,i,i,i,i,i
CC1=CCC(/C=N/NC(N)=O)CC1 (centres undefined),nt,nt,nt,i,nt,nt
COc1cccc2cc(-c3ccc(OCC(=O)NCCN4CCOCC4)cc3)c(=O)oc12,nt,nt,nt,i,nt,nt
COc1cccc(N2CCN(c3ccc(S(=O)(=O)N4CCN(C)CC4)cc3[N+](=O)[O-])CC2)c1,i,?,?,?,?,i
CC(C)c1ccc(N2C(=O)CSC23C(=O)N(Cc2cccc(F)c2)c2ccccc23)cc1 (centres undefined),i,20.6µM,nt,i,13µM,nt
CC(C)C(=O)N1CCN(C(=O)c2cc(C(C)C)nc3ccccc23)CC1,nt,nt,nt,i,nt,nt
CCOc1cc(C2C(C(=O)c3ccc(C)o3)=C(O)C(=O)N2CCc2ccccc2)ccc1O (centres undefined),i,i,i,8.91µM,i,i
N#Cc1ccc(-c2ccccc2)nc1SCC(=O)c1cc2ccccc2oc1=O,i,i,5µM,i,i,?
Cc1ccc2nc(-c3ccc(N/C(N)=N/c4nc(C)cc(C)n4)cc3)sc2c1,nt,nt,nt,i,nt,nt
CC(C)OC(=O)CSc1nnc(-c2cccnc2)n1Cc1ccccc1,i,i,i,i,21µM,i
COc1ccc(OCc2nnc(SCC(=O)N3c4ccccc4Sc4ccc(Cl)cc43)o2)cc1,i,i,i[0.0737 µM],i,i,i
C/C=C/CC(C)C(O)C1C(=O)NC(CC)C(=O)N(C)CC(=O)N(C)C(CC(C)C)C(=O)NC(C(C)C)C(=O)N(C)C(CC(C)C)C(=O)NC(C)C(=O)NC(C)C(=O)N(C)C(CC(C)C)C(=O)N(C)C(CC(C)C)C(=O)N(C)C(C(C)C)C(=O)N1C (centres undefined),i,nt,nt,i,nt,nt
CC(OC(=O)c1c2c(nc3ccccc13)/C(=C\c1ccc3c(c1)OCO3)CCC2)C(=O)Nc1ccc(S(N)(=O)=O)cc1 (centres undefined),i,i,3.3µM,nt,i,21µM
